Bioassay records from PubChem.
Most compounds without a hit are left out; they make up all but 19% or so of the library.
HT1080 IDH1KD tx: qHTS for induction of synthetic lethality in tumor cells producing 2HG: qHTS for the HT-1080-IDH1KD cell line. Potency, µM (doses to about 46.1 µM), for inactives: at the highest dose activity, negative = toxicity, most hits filed as cytotoxic. HT-1080 IDH1 knockdown viability, ATP luminescence, 48 h. AID 686971, 2013. 2% of 360,000 active;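 also: potency is read from the fitted curve at half-maximal effect; 0% = DMSO wells and -100% = cell-free medium wells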
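Luminescent ATP read-out (CellTiter-Glo, 10 min at room temperature) after 48 h compound exposure at 37 °C gave viability of IDH1-knockdown HT-1080 cells. Activity was normalised to DMSO and cell-free wells, then fitted as concentration-response curves.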
DT40 TDP1 no CPT: qHTS for Inhibitors of human tyrosyl-DNA phosphodiesterase 1 (TDP1): qHTS in cells in absence of CPT; DT40 Tdp1-/- hTDP1 cells, no CPT, ATP luminescence, 48 h; Potency, µM (doses to about 46.2 µM), without a hit: top-dose activity change, negative = growth inhibition, usual class: inhibitors; 15% of 420,000 active; AID 686978, 2013; also: potency is read from the fitted curve at half-maximal effect; nearly all actives have a fitted effect of over 55% in size
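Readout: luminescence from CellTiter-Glo after 30 min in the dark at RT. Cells: DT40 Tdp1-/- with stable hTDP1, 400/well. Exposure: compounds alone, ≥48 hr, 37 °C.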
IL1B secr inh: qHTS for Inhibitors of Inflammasome Signaling: IL-1-beta AlphaLISA Primary Screen. THP-1 LPS/ATP IL-1B secretion, AlphaLISA, 16 h; hits give low values. activity change, % at 57.5 µM. 4.7% of 360,000 active; in the data active = activity change below about -50%; inconclusive = mostly about -30% to -49%
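Secreted IL-1B measured by AlphaLISA bead assay after 16 h compound exposure of THP-1 cells; compounds (final up to 57.5 uM) added 1 h before LPS (250 ng/mL) and ATP (1.25 mM) stimulation; lower signal means less secretion.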
HT1080NT lethal: qHTS for induction of synthetic lethality in tumor cells producing 2HG: qHTS for the HT-1080-NT fibrosarcoma cell line; 1.6% of 360,000 active; Potency, µM (series often up to 46.1 µM), for inactives: at the highest dose activity, negative = less viability, usual class: cytotoxic; HT-1080-NT fibrosarcoma viability, CellTiter-Glo ATP luminescence, 48 h; AID 686970, 2013;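 also: NT is the 2HG producing partner of a matched IDH1 knockdown line; potency is read from the fitted curve at half-maximal effect; 0% = DMSO-treated cells and -100% = media-only wells without cells; nearly all actives have a fitted effect of over 55% in size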
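Read-out is CellTiter-Glo luminescence after 10 minutes at room temperature, following 48 hours' compound treatment of HT-1080-NT cells (750 cells/well, RPMI, 5% FBS, 37 degrees C).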
DT40 TDP1 CPT: qHTS for Inhibitors of human tyrosyl-DNA phosphodiesterase 1 (TDP1): qHTS in cells in presence of CPT. chicken DT40 Tdp1-/-;hTDP1 cells + 20 nM CPT, ATP luminescence, 48 h. Potency, µM (highest dose often 46.2 µM), for inactives: at the top dose activity change, negative = growth inhibition, usual class: inhibitors. 12% of 420,000 active. AID 686979, 2013; also: potency is read from the fitted curve at half-maximal effect; nearly all actives have a fitted effect of over 55% in size
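Chicken DT40 Tdp1-/- cells stably complemented with human TDP1 were seeded at 400 cells/well in medium containing 20 nM camptothecin, exposed to pin-transferred compounds, and grown at 37 °C for at least 48 hr. Viability was read as ATP luminescence.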
Numbers without * were called inactive; ? = inconclusive; . = no result shown. Unless noted, calls follow the shape of the dose curve; as a rule, active = well fitted curve in the direction sought with a large enough effect; inconclusive = small, poorly fitted or top-dose-only effect, or another doubt; inactive = no such curve, though single readings can be large; an effect the other way counts as inactive or inconclusive. Unless noted, % is scaled to controls: 0 for no effect and ±100 for the full control effect.

SMILES | HT1080 IDH1KD tx | DT40 TDP1 no CPT | IL1B secr inh | HT1080NT lethal | DT40 TDP1 CPT
CN(C)S(=O)(=O)c1cccc(NC(=O)COC(=O)c2ccc3ccccc3n2)c1 | -3.2% | 6.3% | 25.7 | -5.8% | 0.7%
COc1ccc(C2=Cc3ccccc3C(CC(=O)C3CC3)N2c2ccc(-c3cc(OC)c(OC)c(OC)c3)cc2)cc1 (configuration not stated) | 4.0% | -6.4% | 15.9 | 13.4% | -10.7%
CC1(C)Cc2c(sc(NC(=O)c3ccc4c(c3)OCCO4)c2C(N)=O)C(C)(C)N1 | ? | 11.5% | -67.0* | ? | -2.7%
O=C(OCC(=O)N(Cc1ccccc1)Cc1ccccc1)c1ccccc1NCCO | -14.4% | ? | -6.8 | ? | ?
CCOC(=O)c1ccc(N2C(=O)c3[nH]nc(-c4ccc(C)cc4)c3C2c2ccc(O)c(OCC)c2)cc1 (configuration not stated) | . | 23.1µM* | . | . | 18.4µM*
COc1ccc(C(N)c2csc(Nc3ncccn3)n2)cc1 (configuration not stated) | -14.5% | ? | -9.8 | -13.9% | ?
Cc1nnc(SCCOc2ccccc2)s1 | 3.0% | -18.1% | -4.1 | 16.9% | -7.3%
O=C(O)c1cc(-c2ccc(Cl)cc2)n(-c2cccc(Cl)c2)n1 | -9.0% | -20.0% | 8.6 | -1.6% | ?
O=c1[nH]cc(-c2ccc(Br)cc2)n1Cc1ccccc1 | 1.0% | ? | 1.6 | -1.6% | ?
COc1ccc(C(C(=O)NCc2ccccc2)N(Cc2ccco2)C(=O)c2snc(C(N)=O)c2N)cc1OC (configuration not stated) | -6.4% | ? | -20.5 | -14.1% | ?
COC(=O)[C@H](CC(C)C)NS(=O)(=O)NC(=O)OC(C)(C)C | . | -0.5% | . | . | -15.4%
CC(C)COc1ccc(C(=O)N(CC(=O)Nc2ccccc2C(F)(F)F)Cc2ccco2)cc1 | -28.2% | ? | -72.1* | ? | ?
COCCCNC(=O)CN1C(=O)COc2ccc(S(=O)(=O)N3CCCC3)cc21 | . | 5.9% | . | . | 2.4%
CC(Oc1ccc(Br)cc1)C(=O)NCCCN1CCCC1=O (configuration not stated) | 9.7% | -0.7% | 2.1 | -0.7% | 2.9%
O=C(CSc1nnc(-c2ccc(Br)cc2)n1C1CCCCC1)N1CCCC1 | 0.8% | 23.1µM* | 30.8 | -10.8% | ?
COc1ccccc1N(C(=O)c1snc(C(N)=O)c1N)C(C(=O)NCc1ccccc1)c1ccc(O)cc1 (configuration not stated) | -17.1% | -29.2% | -72.4* | -18.2% | -7.2%
C=CCC[C@H](Cc1ccc(F)cc1)C(=O)OC[C@H](Cc1c[nH]c2ccccc12)NC(=O)[C@H](CC=C)CC(=O)NCCO | -7.0% | 18.4µM* | ? | -15.3% | ?
O=C1NC[C@H](CCCCN2C[C@H](Cc3ccc(O)cc3)N(CCc3ccccc3)C(=O)C2=O)N(CCC2CCCCC2)C1=O | 10.4% | -2.8% | -9.1 | 15.8% | 5.6%
CC(C)(C)c1ccc(CCC2OCC(C[N+]3(C)CCOCC3)O2)cc1 (configuration not stated) | 15.6% | 2.06µM* | . | 1.2% | 1.84µM*
Cc1cc(NC(=O)CSCC(=O)N(C)Cc2c(F)cccc2Cl)no1 | 0.6% | -3.7% | 10.5 | -8.4% | 0.6%
COc1ccc(C(=O)Nc2ccc(NC(=O)Cc3ccccc3)cn2)cc1 | -4.5% | -15.6% | 31.7 | -17.0% | 0.9%
O=P(O)(O)c1ccccc1OCCOCCOCCOCCOc1ccccc1P(=O)(O)O | 0.3% | 7.5% | 11.6 | 24.7% | -10.2%
Cc1ccccc1-c1ccc2ncnc(-n3ccnc3)c2c1 | . | 20.6µM* | . | . | 20.6µM*
O=C(O)c1ccc(-c2sc(Nc3ccccc3)n[n+]2-c2ccc(F)cc2)cc1 | -1.5% | -7.9% | 31.2 | -0.3% | -1.3%
O=C1c2ccccc2C(=O)N1CSc1nnc2c3ccccc3n(CCc3ccccc3)c2n1 | 21.5% | 20.6µM* | -21.5 | 23.3% | ?
CNS(=O)(=O)c1cc(NC(=O)c2cnc(SC)n2-c2ccccc2)ccc1C | 5.3% | 14.6µM* | -2.1 | 1.5% | ?
